# Assay results taken from PubChem BioAssay AID1159580 (chemical genetic matrix, 2015).
# Out of some 5,500 compounds screened, about 2,000 (36%) were called active. Inconclusive results (about 18%) are left out. This is one part of the list. Unmarked numbers belong to inactive results. Cut-off read from the data, not from the text of the source: active = normalized growth mostly below about 0.91 (no sharp cut-off); inconclusive = no clear call, values can overlap the other calls; inactive = mostly above about 0.92.
# Test: chemical genetic growth profiling, strain panel (AID 1159580);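 note: tested at 20 µM; growth read once vehicle control cultures reached saturation at 30 °C; 1 = growth at the plate median or of vehicle wells; lower values mean less growth of the strain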
# Conditions: S. cerevisiae deletion strains, growth OD
structure (smiles),measurement,setting,value
O=C(O)C1CN(CCCP(=O)(O)O)CCN1 (centres undefined),normalized growth,"locus YAL040C, strain CLN3, hits give low values",0.977
same,normalized growth,"locus YCL061C, strain MRC1 (second series), hits give low values",0.994
same,normalized growth,"locus YDR363W, strain ESC2, hits give low values",0.965
same,normalized growth,"locus YER002W, strain NOP16, hits give low values",0.975
same,normalized growth,"locus YGR078C, strain PAC10, hits give low values",0.966
same,normalized growth,"locus YGR229C, strain SMI1, hits give low values",0.967
same,normalized growth,"locus YJR075W, strain HOC1, hits give low values",0.987
same,normalized growth,"locus YNL128W, strain TEP1, hits give low values",1.02
same,normalized growth,"locus YNL175C, strain NOP13, hits give low values",0.974
same,normalized growth,"locus YNL197C, strain WHI3, hits give low values",0.99
same,normalized growth,"locus YNL224C, strain SQS1, hits give low values",0.991
same,normalized growth,"locus YOR083W, strain WHI5 (second series), hits give low values",1.04
same,normalized growth,"locus YPL055C, strain LGE1, hits give low values",0.951
same,normalized growth,"locus YPL241C, strain CIN2, hits give low values",0.984
COc1ccc(-c2cc(=O)c3c(OC)c(OC)c(OC)c(OC)c3o2)cc1,normalized growth,"locus YAL021C, strain ccr4, hits give low values",0.996
same,normalized growth,"locus YAL026C, strain drs2, hits give low values",0.846 (active)
same,normalized growth,"locus YAL030W, strain snc1, hits give low values",0.959
same,normalized growth,"locus YBL061C, strain skt5, hits give low values",0.792 (active)
same,normalized growth,"locus YBR009C, strain hhf1, hits give low values",0.91
same,normalized growth,"locus YBR023C, strain chs3, hits give low values",0.848 (active)
same,normalized growth,"locus YBR171W, strain sec66, hits give low values",0.961
same,normalized growth,"locus YBR231C, strain swc5, hits give low values",0.795 (active)
same,normalized growth,"locus YBR279W, strain paf1, hits give low values",0.942
same,normalized growth,"locus YCL011C, strain gbp2, hits give low values",0.907 (active)
same,normalized growth,"locus YCL016C, strain dcc1, hits give low values",0.911 (active)
same,normalized growth,"locus YCL061C, strain MRC1, hits give low values",0.918 (active)
same,normalized growth,"locus YCL069W, strain vba3, hits give low values",0.934
same,normalized growth,"locus YCR088W, strain abp1, hits give low values",0.937
same,normalized growth,"locus YDL005C, strain med2, hits give low values",0.985
same,normalized growth,"locus YDL040C, strain nat1, hits give low values",0.975
same,normalized growth,"locus YDR001C, strain nth1, hits give low values",0.959
same,normalized growth,"locus YDR069C, strain doa4, hits give low values",0.981
same,normalized growth,"locus YDR137W, strain rgp1, hits give low values",0.705 (active)
same,normalized growth,"locus YDR159W, strain sac3, hits give low values",0.931
same,normalized growth,"locus YDR195W, strain ref2",1.05
same,normalized growth,"locus YDR297W, strain sur2, hits give low values",0.954
same,normalized growth,"locus YDR334W, strain swr1, hits give low values",0.938
same,normalized growth,"locus YDR335W, strain msn5, hits give low values",0.915 (active)
same,normalized growth,"locus YDR392W, strain spt3, hits give low values",0.248 (active)
same,normalized growth,"locus YEL003W, strain gim4, hits give low values",0.964
same,normalized growth,"locus YEL037C, strain rad23, hits give low values",0.99
same,normalized growth,"locus YEL061C, strain CIN8 (second series), hits give low values",0.874 (active)
same,normalized growth,"locus YER015W, strain faa2, hits give low values",0.912 (active)
same,normalized growth,"locus YER016W, strain bim1, hits give low values",0.898 (active)
same,normalized growth,"locus YER111C, strain swi4, hits give low values",0.978
same,normalized growth,"locus YER155C, strain BEM2 (second series), hits give low values",0.51 (active)
same,normalized growth,"locus YFR010W, strain ubp6, hits give low values",0.967
same,normalized growth,"locus YGL167C, strain pmr1, hits give low values",0.972
same,normalized growth,"locus YGL173C, strain kem1, hits give low values",0.913
same,normalized growth,"locus YGL227W, strain vid30, hits give low values",0.87 (active)
same,normalized growth,"locus YGL240W, strain doc1, hits give low values",0.84 (active)
same,normalized growth,"locus YGL253W, strain hxk2, hits give low values",0.792 (active)
same,normalized growth,"locus YHR013C, strain ard1, hits give low values",0.887
same,normalized growth,"locus YHR027C, strain rpn1, hits give low values",0.974
same,normalized growth,"locus YHR030C, strain SLT2, hits give low values",1.02
same,normalized growth,"locus YHR079C, strain IRE1, hits give low values",1.02
same,normalized growth,"locus YHR142W, strain chs7, hits give low values",0.54 (active)
same,normalized growth,"locus YJL092W, strain hpr5, hits give low values",0.946
same,normalized growth,"locus YJL095W, strain BCK1 (second series), hits give low values",0.899 (active)
same,normalized growth,"locus YJL095W, strain BCK1, hits give low values",0.984
same,normalized growth,"locus YJL115W, strain asf1, hits give low values",0.977
same,normalized growth,"locus YJL129C, strain trk1, hits give low values",0.774 (active)
same,normalized growth,"locus YJL154C, strain vps35, hits give low values",0.996
same,normalized growth,"locus YJL164C, strain tpk1, hits give low values",0.933
same,normalized growth,"locus YJL166W, strain qcr8, hits give low values",0.801 (active)
same,normalized growth,"locus YJL187C, strain SWE1, hits give low values",0.922 (active)
same,normalized growth,"locus YJR066W, strain TOR1, hits give low values",0.964
same,normalized growth,"locus YKL160W, strain elf1, hits give low values",0.887 (active)
same,normalized growth,"locus YKR026C, strain gcn3, hits give low values",0.974
same,normalized growth,"locus YKR091W, strain srl3, hits give low values",0.986
same,normalized growth,"locus YLL001W, strain dnm1, hits give low values",0.922
same,normalized growth,"locus YLL026W, hits give low values",0.968
same,normalized growth,"locus YLL041C, strain sdh2, hits give low values",0.973
same,normalized growth,"locus YLR027C, strain aat2, hits give low values",0.892 (active)
same,normalized growth,"locus YLR113W, strain HOG1, hits give low values",0.96
same,normalized growth,"locus YLR221C, strain rsa3, hits give low values",0.889 (active)
same,normalized growth,"locus YLR258W, strain gsy2, hits give low values",0.944
same,normalized growth,"locus YLR262C, strain YPT6 (second series), hits give low values",0.692 (active)
same,normalized growth,"locus YLR320W, strain mms22, hits give low values",0.635 (active)
same,normalized growth,"locus YLR342W, strain FKS1, hits give low values",0.904 (active)
same,normalized growth,"locus YLR357W, strain rsc2, hits give low values",0.924
same,normalized growth,"locus YLR370C, strain arc18, hits give low values",0.862 (active)
same,normalized growth,"locus YLR384C, strain iki3, hits give low values",0.978
same,normalized growth,"locus YML120C, strain ndi1, hits give low values",0.948
same,normalized growth,"locus YMR058W, strain fet3, hits give low values",0.845 (active)
same,normalized growth,"locus YMR125W, strain sto1, hits give low values",0.899
same,normalized growth,"locus YMR129W, hits give low values",0.978
same,normalized growth,"locus YMR205C, strain PFK2, hits give low values",0.78 (active)
same,normalized growth,"locus YMR231W, strain pep5, hits give low values",1.01
same,normalized growth,"locus YNL071W, strain lat1, hits give low values",0.473 (active)
same,normalized growth,"locus YNL183C, strain NPR1, hits give low values",0.937
same,normalized growth,"locus YNL209W, strain ssb2, hits give low values",0.994
same,normalized growth,"locus YNL248C, strain rpa49, hits give low values",0.997
same,normalized growth,"locus YNL322C, strain KRE1 (second series), hits give low values",0.943
same,normalized growth,"locus YNR049C, strain mso1, hits give low values",0.985
same,normalized growth,"locus YOR001W, strain rrp6, hits give low values",0.962
same,normalized growth,"locus YOR070C, strain gyp1, hits give low values",0.961
same,normalized growth,"locus YOR080W, strain dia2, hits give low values",0.992
same,normalized growth,"locus YOR083W, strain WHI5, hits give low values",0.879 (active)
same,normalized growth,"locus YOR106W, strain vam3, hits give low values",0.837 (active)
same,normalized growth,"locus YOR231W, strain MKK1, hits give low values",1.02
same,normalized growth,"locus YOR265W, strain rbl2, hits give low values",0.94
same,normalized growth,"locus YOR270C, strain vph1, hits give low values",0.644 (active)
same,normalized growth,"locus YOR290C, strain snf2, hits give low values",0.886
same,normalized growth,"locus YPL051W, strain arl3, hits give low values",0.882 (active)
same,normalized growth,"locus YPL078C, strain atp4, hits give low values",0.791 (active)
same,normalized growth,"locus YPL106C, strain sse1, hits give low values",0.927
same,normalized growth,"locus YPL240C, strain hsp82, hits give low values",0.966
same,normalized growth,"locus YPL256C, strain CLN2, hits give low values",1.04
